Test results published in PubChem BioAssay (Tox21).
Values joined by “and” are separate entries in the source; they are usually repeats but may differ in a detail not shown here. Equal values may be shown once. Inconclusive results are not listed. Entries that show only a call come without a potency. Some compounds were tested as several samples or in several runs, with calls that do not always agree. Active and inactive are the calls of the source. Unless noted, calls come from the whole dose curve.

Key:
[1] = qHTS assay to identify small molecule agonists of the vitamin D receptor (VDR) signaling pathway - cell viability counter screen (AID 743224; active = well fitted curve in the direction sought with a large enough effect in the repeat runs; an effect the other way counts as inactive or inconclusive; note: nearly all actives have a fitted effect of over 50% in size; note: potency is the fitted concentration of half-maximal effect)
How it was run: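 VDR-bla cells were preincubated 4 h at 37C/5% CO2, then exposed to compounds for 16 h. After the 2 h room-temperature bla FRET read, CellTiter-Glo was added to the same wells and luminescence read after 30 min.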

[2] = qHTS assay to identify small molecule antagonists of the vitamin D receptor (VDR) signaling pathway - cell viability counter screen (AID 743225; active = well fitted curve in the direction sought with a large enough effect in the repeat runs; an effect the other way counts as inactive or inconclusive; note: nearly all actives have a fitted effect of over 50% in size; note: potency is the fitted concentration of half-maximal effect)
How it was run: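 Same-well multiplex: following 16 h treatment of HEK 293T cells carrying a UAS-driven beta-lactamase reporter with compound and agonist (3 nM final), and a 2 h FRET substrate step, CellTiter-Glo was added and luminescence read after 30 min.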

[3] = qHTS assay to identify small molecule agonists of the NFkB signaling pathway - cell viability counter screen (AID 1159515); note: nearly all actives have a fitted effect of over 55% in size; note: potency is the fitted concentration of half-maximal effect
How it was run: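 NFkB-bla ME-180 cells, 2,000/well, were plated overnight at 37 C, 5% CO2, then exposed to compounds in DMSO for 5 hr. After the bla FRET read, CellTiter-Glo was added to the same wells; luminescence was read after 30 min at room temperature.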

[4] = qHTS assay to identify small molecule agonists of the endoplasmic reticulum stress response signaling pathway (AID 1159516; active = well fitted activation curve with a large enough effect in the signal ratio in the repeat runs, not every such curve was filed as active; the % refers to the signal ratio)
How it was run: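 CellSensor ESRE-bla HeLa cells, carrying a beta-lactamase reporter driven by the ER stress response element, were plated overnight and exposed to compounds for 5 hr at 37 C. Reporter activity was read as FRET substrate fluorescence after 2 hr at room temperature.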

[5] = qHTS assay to identify small molecule agonists of the endoplasmic reticulum stress response signaling pathway - cell viability counter screen (AID 1159517); note: nearly all actives have a fitted effect of over 50% in size; note: potency is the fitted concentration of half-maximal effect
How it was run: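 Cells, HeLa ESRE-bla; density, 1,500/well; dosing, 5 hr at 37 C, 5% CO2; readout, CellTiter-Glo luminescence after 30 min RT.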

[6] = qHTS assay to identify small molecule antagonists of the retinoid-related orphan receptor gamma (ROR-gamma) signaling pathway - cell viability counter screen (AID 1159520; active = well fitted curve in the direction sought with a large enough effect in the repeat runs; an effect the other way counts as inactive or inconclusive; note: nearly all actives have a fitted effect of over 50% in size; note: potency is the fitted concentration of half-maximal effect)
How it was run: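 Cytotoxicity was read from cellular ATP (CellTiter-Glo luminescence) after 16 hr at 37 C with 1 uM doxycycline induction. The inducer was added 2 hr after compound transfer to Tet-on ROR gamma CHO cells.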

[7] = qHTS assay to identify small molecule agonists of the AP-1 signaling pathway - cell viability counter screen (AID 1159525); note: nearly all actives have a fitted effect of over 55% in size; note: potency is the fitted concentration of half-maximal effect
How it was run: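 Luminescent ATP readout (Cell Titer Glo, 30 min RT), normalised to DMSO and tetra n-octyl ammonium bromide controls. Cells were ME-180 AP-1-bla in 0.5% dialyzed FBS Opti-MEM, with a 5 h, 37 °C compound exposure.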

[8] = qHTS assay to identify small molecule agonists of the AP-1 signaling pathway (AID 1159526)
[9] = biological target: Nuclear receptor ROR-gamma (Homo sapiens) (UniProt P51449); assay: qHTS assay to identify small molecule antagonists of the retinoid-related orphan receptor gamma (ROR-gamma) signaling pathway (AID 1159521; active = well fitted curve in the direction sought with a large enough effect in the repeat runs; an effect the other way counts as inactive or inconclusive; note: nearly all actives have a fitted effect of over 50% in size; note: potency is the fitted concentration of half-maximal effect)
How it was run: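 Inducible-expression reporter assay: doxycycline (1 uM final) switched on RORγ in CHO cells bearing a ROR response element-luciferase construct, with test compounds present from 2 h beforehand. Decreased luminescence after 16 h defined antagonist activity.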

[10] = biological target: Retinoic acid receptor RXR-alpha (Homo sapiens) (UniProt P19793); assay: qHTS assay to identify small molecule agonists of the RXR signaling pathway (AID 1159527); note: nearly all actives have a fitted effect of over 35% in size
How it was run: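 Compounds in DMSO were added to RXR-alpha-UAS-bla HEK 293T cells kept in 2% charcoal-stripped serum, and incubated 16 hr at 37 C with 5% CO2. Reporter signal came from a 2 hr B/G FRET substrate step.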

Retinoic acid receptor RXR-alpha (Homo sapiens), sequence (P19793 whole entry, looked up): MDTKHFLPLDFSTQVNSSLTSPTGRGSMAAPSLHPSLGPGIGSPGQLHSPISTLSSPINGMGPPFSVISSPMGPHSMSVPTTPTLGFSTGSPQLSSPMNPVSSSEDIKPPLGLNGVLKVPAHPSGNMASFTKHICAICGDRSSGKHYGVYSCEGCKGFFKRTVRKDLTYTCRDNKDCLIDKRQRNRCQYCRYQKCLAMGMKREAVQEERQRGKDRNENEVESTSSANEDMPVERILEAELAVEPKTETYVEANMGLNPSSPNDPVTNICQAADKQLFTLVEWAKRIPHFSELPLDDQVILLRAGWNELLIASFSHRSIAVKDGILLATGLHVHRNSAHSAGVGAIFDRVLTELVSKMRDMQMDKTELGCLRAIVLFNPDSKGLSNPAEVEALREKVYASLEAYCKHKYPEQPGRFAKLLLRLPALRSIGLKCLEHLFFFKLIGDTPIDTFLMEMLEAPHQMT

SMILES | Potency [1] | Potency [2] | Potency [3] | Potency [4] | Potency [5] | Potency [6] | Potency [7] | outcome [8] | Potency [9] | Potency [10]
O=[N+]([O-])c1ccc(Nc2ccccc2)cc1 | inactive | inactive and 49 µM (active) | inactive and 43.6 µM (active) | inactive | inactive and 54.9 µM (active) | inactive | inactive | inactive | – | –
CC(C)(c1ccccc1)c1ccc(O)cc1 | inactive | – | 43.3 µM (active) and 54.9 µM (active) | inactive | – | – | – | – | 60.6 µM (active) | –
OCCOCCO | inactive | inactive | inactive | inactive | inactive | inactive | inactive | inactive | inactive | –
O=[N+]([O-])c1ccc(Cl)c([N+](=O)[O-])c1 | 14 µM (active) and 17.4 µM (active) | 19.8 µM (active) and 19.5 µM (active) | 49.7 µM (active) and 54.9 µM (active) | – | 22.2 µM (active) and 49 µM (active) | 49.3 µM (active) and 21.7 µM (active) | 35.2 µM (active) and 34.7 µM (active) | – | 6.21 µM (active) and 6.86 µM (active) | –
CC(C)(c1ccc(OCC2CO2)cc1)c1ccc(OCC2CO2)cc1 (stereo unspecified) | inactive | inactive | inactive | inactive | inactive | inactive | inactive | inactive | inactive | –
CC(C)Nc1nc(Cl)nc(NC(C)C)n1 | inactive | inactive | inactive | inactive | inactive | inactive | inactive | inactive | – | inactive
NN=C(N)N | inactive | inactive | inactive | inactive | inactive | inactive | inactive | inactive | – | inactive
COP(=S)(OC)SCn1nnc2ccccc2c1=O | inactive | inactive | inactive | inactive | inactive | inactive | inactive | – | inactive | –
CC(C)(O)C(=O)Nc1ccc([N+](=O)[O-])c(C(F)(F)F)c1 | inactive | inactive | inactive | inactive | inactive | inactive | inactive | inactive | 19.7 µM (active) | –
CCCCCCCCCc1ccc(O)cc1 | – | inactive | inactive | inactive | inactive | 61.8 µM (active) and inactive | – | – | – | –
CCOP(=S)(OCC)SCn1c(=O)oc2cc(Cl)ccc21 | inactive | inactive | inactive | inactive | inactive | inactive | inactive | – | 32.9 µM (active) | –
CCOP(=O)(O)OCC (tested in a mixture with another compound) | inactive and 17.2 µM (active) | – | inactive and 54.5 µM (active) | inactive | inactive and 24.3 µM (active) | inactive and 54 µM (active) | inactive and 48.6 µM (active) | inactive | – | inactive
CNC(=O)Oc1cccc2c1OC(C)(C)C2 | inactive | inactive | inactive | inactive | inactive | inactive | inactive | inactive | – | inactive
CC(C)Nc1ccc(Nc2ccccc2)cc1 | 43.5 µM (active) and 43.6 µM (active) | 43.6 µM (active) | inactive | inactive | inactive | – | 43.5 µM (active) and 54.9 µM (active) | – | 38.4 µM (active) and 54.5 µM (active) | –
CC(C)(c1ccccc1)c1ccc(O)c(C(C)(C)c2ccccc2)c1 | 19.3 µM (active) and 15.5 µM (active) | 30.6 µM (active) and 17.4 µM (active) | 21.7 µM (active) and 21.9 µM (active) | – | 27.3 µM (active) and 27.5 µM (active) | 48.1 µM (active) and 30.6 µM (active) | 12.2 µM (active) and 21.9 µM (active) | – | 19.2 µM (active) and 27.3 µM (active) | –
CCC[CH2][Sn]([Cl])([CH2]CCC)[CH2]CCC | 437 nM (active) and 1.23 µM (active) | 618 nM (active) and 3.47 µM (active) | 1.1 µM (active) and 1.95 µM (active) | – | 1.74 µM (active) and 3.09 µM (active) | 1.54 µM (active) and 1.72 µM (active) | 873 nM (active) and 1.74 µM (active) | – | 194 nM (active) and 686 nM (active) | –
CCC(=O)Nc1ccc(Cl)c(Cl)c1 | inactive | inactive | inactive | inactive | inactive | inactive | inactive | inactive | – | inactive
CC1(C)C(C(=O)OC(C#N)c2cccc(Oc3ccccc3)c2)C1(C)C (stereo unspecified) | inactive | inactive | inactive | inactive | inactive | inactive | inactive | inactive | 48.9 µM (active) | –
